Test results as given in PubChem BioAssay AID1066 (SRMLSC, 2008).
The campaign covered roughly 190,000 compounds. About 790 (0.42%) were called active. This is one part of a sample in which actives are shown more often than they occur. A number with no mark means an inactive call.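 Rule for the calls: active = inhibition above a set limit, the median over all tested compounds plus 3 SD (cut at about 9.5% in these data); inconclusive = no clear call, values can overlap the other calls; inactive = the rest.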

system: HMG-CoA reductase (Enterococcus faecalis, mvaE); experiment: class II HMG-CoA reductase enzyme inhibition – biochemical, Enterococcus faecalis, primary screen (AID 1066);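 note: enzyme runs in reverse so mevalonate oxidation gives rising NADPH absorbance; 0% = complete reaction with DMSO and 100% = background rate lacking mevalonate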; conditions: purified E. faecalis HMGR, NADPH absorbance 340 nm kinetic; at 10 µM; hits give high values

Structure (SMILES) | inhibition
COc1ccc(CCn2c(O)c(C=NCCCn3ccnc3)c(=O)[nH]c2=O)cc1OC | 13.7% (active)
COc1ccc(CCn2c(O)c(C=NC3CC3)c(=O)[nH]c2=O)cc1OC | -3.24%
CN(C)CCCN=Cc1c(O)n(Cc2ccco2)c(=O)[nH]c1=O | 6.16%
O=C(O)CCn1cc(C=C2C(=O)NC(=S)NC2=O)c(-c2cccc(Br)c2)n1 | 1.54%
CN(C)c1nc(N(C)C)nc(N(C#N)CCCl)n1 | -6.92%
